# Results published in article PMC4336329 (PLoS ONE, 2015).
# Screen size: about 310,000 compounds; about 14,000 (4.5%) showed an effect of 50% or more. The effect is printed as a negative number. What follows is part of a selection rich in strong results, with near analogues and random picks from the rest.
# Target: human ether-à-go-go-related gene (hERG) potassium channel (human, UniProt Q12809)
# Assay: primary screen, population patch clamp on CHO cells stably expressing hERG; higher = less effect of the substance
# 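Note: peak tail current of the secondary pulse compared with the same well before compound.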
# Sequence of human ether-à-go-go-related gene (hERG) potassium channel (Q12809 whole entry, looked up): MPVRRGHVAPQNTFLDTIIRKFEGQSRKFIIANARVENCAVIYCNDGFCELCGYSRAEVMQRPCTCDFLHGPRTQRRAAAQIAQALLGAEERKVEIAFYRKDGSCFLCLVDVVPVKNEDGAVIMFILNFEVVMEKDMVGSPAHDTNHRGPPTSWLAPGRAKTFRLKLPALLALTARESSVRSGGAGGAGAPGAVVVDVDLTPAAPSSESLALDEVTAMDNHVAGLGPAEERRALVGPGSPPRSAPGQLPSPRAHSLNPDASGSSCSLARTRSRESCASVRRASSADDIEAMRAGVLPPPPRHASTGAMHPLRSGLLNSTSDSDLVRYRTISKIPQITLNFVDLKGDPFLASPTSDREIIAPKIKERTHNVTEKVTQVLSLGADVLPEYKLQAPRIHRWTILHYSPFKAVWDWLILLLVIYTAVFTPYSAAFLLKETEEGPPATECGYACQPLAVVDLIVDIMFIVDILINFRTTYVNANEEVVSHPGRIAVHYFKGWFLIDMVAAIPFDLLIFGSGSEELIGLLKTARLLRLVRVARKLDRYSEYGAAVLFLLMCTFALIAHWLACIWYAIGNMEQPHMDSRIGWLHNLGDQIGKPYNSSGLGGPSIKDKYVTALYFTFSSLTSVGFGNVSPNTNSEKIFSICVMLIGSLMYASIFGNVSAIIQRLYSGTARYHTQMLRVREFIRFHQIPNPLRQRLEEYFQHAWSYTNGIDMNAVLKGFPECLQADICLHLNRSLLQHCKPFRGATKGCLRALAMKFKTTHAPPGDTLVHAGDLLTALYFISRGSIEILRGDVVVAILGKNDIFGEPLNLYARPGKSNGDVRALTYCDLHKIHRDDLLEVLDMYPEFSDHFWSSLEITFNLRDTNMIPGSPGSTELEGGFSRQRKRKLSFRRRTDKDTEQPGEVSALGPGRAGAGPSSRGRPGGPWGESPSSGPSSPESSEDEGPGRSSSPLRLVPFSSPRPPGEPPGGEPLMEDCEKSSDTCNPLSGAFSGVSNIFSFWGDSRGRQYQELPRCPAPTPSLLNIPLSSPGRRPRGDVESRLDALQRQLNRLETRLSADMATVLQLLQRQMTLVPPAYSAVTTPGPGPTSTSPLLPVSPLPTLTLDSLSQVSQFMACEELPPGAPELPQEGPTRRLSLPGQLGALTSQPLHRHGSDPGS
row,Compound,"hERG current change (%, negative = inhibition) at 10uM [%]"
1,Cc1cc(NC(=O)CSCC(=O)N(C)Cc2ccc(Cl)c(Cl)c2)no1,-9.94
2,O=S(=O)(Nc1cccc(-n2cnnn2)c1)c1cccc(Cl)c1,16.2
3,Cc1ccc(S(=O)(=O)NCCC(=O)N2CCN(C/C=C/c3ccccc3)CC2)cc1,-49.5
4,CSc1ccccc1C(=O)N1CCC(CCC(=O)NC2CC2)CC1,11.6
5,N#CC(Cc1ccc(OC(F)F)cc1)c1nc2ccccc2[nH]1 (stereo not drawn),-70.1
6,CC(=O)Nc1ccc2c(c1)nc(CCN1CCN(C)CC1)n2C,-2.56
7,O=C1C(NS(=O)(=O)c2cccs2)=C(N2CCOCC2)C(=O)c2ccccc21,-40.8
8,CCOC(=O)c1ccc(NC(=O)Nc2ccon2)cc1,6.02
9,O=C(OCc1cccnc1)C1=Cc2ccccc2OC1,-64.9
10,Cc1cc(C(=O)N2CCCC(C(=O)c3cccc4ccccc34)C2)nc(C)n1 (stereo not drawn),-2.09
11,O=c1c2c(-c3ccc(Cl)cc3)csc2nc2n1CCC2,-28.9
12,CCCCn1cnc2c(c1=O)c1nc3ccccc3nc1n2Cc1ccc2c(c1)OCO2,24.1
13,Cc1nn2c(NCCN(C)C)c3c(nc2c1-c1ccccc1)CCC3,-26.7
14,Cc1cnc(C(=O)OCC(=O)NC2CCCC(C)C2C)cn1 (stereo not drawn),6.02
15,CN1CCN(c2nc3c(c(=O)[nH]c(=O)n3C)n2Cc2cccc(Br)c2)CC1,-53.5
16,O=C(Cn1ncc2c(=O)oc3ccccc3c21)NCCN1CCN(c2ccccc2F)CC1,-28.4
17,c1ccc(Nc2ncnc3sc4c(c23)CCC4)cc1,0.132
18,Cc1ccc(C)c(NC(=O)COC(=O)Cc2ccsc2)c1,33.1
19,Cc1sc2ncnc(N3CCOCC3)c2c1C,-13.7
20,Cc1c(Cl)cccc1NC(=S)N(Cc1ccco1)C(C)c1ccccn1 (stereo not drawn),-11
21,O=C(Nc1ccc(Cl)cc1)c1ccc(-n2cccn2)c([N+](=O)[O-])c1,4.78
22,O=C(c1ccccc1)c1ccc(OCC(O)CN2CCN(Cc3ccccc3)CC2)cc1 (stereo not drawn),-73.4

row,Compound,"hERG current change (%, negative = inhibition) at 10uM [%]"
1,O=C(COC(=O)CCc1ccc(S(=O)(=O)N2CCOCC2)cc1)NC1CCCCCC1,-10.8
2,CCOc1ccccc1N(C)C(=O)c1sc2ncn(CC(=O)N3CCCCC3C)c(=O)c2c1C (stereo not drawn),6.44
3,O=C(CCS(=O)(=O)c1ccc(Br)cc1)NC1CCCC1,11.6
4,CCOC(=O)c1sc2nc(CC(=O)OC)nc(NCC(=O)OC)c2c1C,-9.05
5,COc1ccc(/C=C/C(=O)N(Cc2cccs2)C2CCS(=O)(=O)C2)cc1 (stereo not drawn),-48.6
6,CCN(CC)C(=O)CSC1=C(C#N)C(c2ccco2)C(C(=O)OCCOC)=C(C)N1 (stereo not drawn),10.5
7,CCOc1ccc(NC(=O)CSc2n[nH]c(N)n2)c([N+](=O)[O-])c1,-6.62
8,Cc1nc2nc(-c3ccccc3)[nH]n2c(=O)c1C,-3.77
9,CCCc1nn(C)c2c(=O)[nH]c(-c3cc(S(=O)(=O)N(CCO)CCO)ccc3OCC)nc12,0.59
10,O=c1[nH]c(/C=C\c2ccccc2F)nc(O)c1[N+](=O)[O-],17.5
11,CCOc1ccc(Nc2c3ccccc3nc3ccccc23)cc1,-42.4
12,O=C(O)c1cccc(N2C(=O)c3ccc(Oc4ccc(Cl)cc4)cc3C2=O)c1,12.8
13,COc1ccccc1NC(=O)COc1ccc(Br)cc1CNCCCN1CCOCC1.Cl,-58.6
14,O=C(Cc1ccc(S(=O)(=O)N2CCOCC2)s1)N1CCN(S(=O)(=O)c2cccc([N+](=O)[O-])c2)CC1,-27.1
15,CCOC(=O)N1CCN(Cc2nc3ccc([N+](=O)[O-])cc3c(=O)n2-c2ccccc2F)CC1,-69.9
16,CNC(=O)c1cc2cc(OC)ccc2oc1=N,10.4
17,COc1ccc(NC(=O)c2ccc(CN3CCN(c4ccccc4)CC3)cc2)cc1,-9.47
18,O=C(NCCc1c[nH]c2ccccc12)/C(=C/c1cccnc1)NC(=O)c1ccccc1,-14.3
19,CCn1c(COc2ccc(=O)n(-c3ccccc3)n2)nnc1SCc1ccc(C)cc1,-59.9
20,Cc1ccc(C(C)C)c(OCC(=O)Nn2c(=O)[nH]c3ccccc3c2=O)c1,-12.6
21,Cc1cc(C)c2nc(-c3ccccn3)cc(C(=O)Nc3ccc(S(=O)(=O)Nc4onc(C)c4C)cc3)c2c1,-2.33
22,Brc1cccc(OCCCN2CCCCCC2)c1.O=C(O)C(=O)O,-70

row,Compound,"hERG current change (%, negative = inhibition) at 10uM [%]"
1,CCN(CC)CCn1c(NCc2ccco2)nc2ccccc21.Cl,-73
2,O=C(c1ccc(-n2cnnn2)cc1)N1CCCCC1,-24.1
3,O=C(c1cc(-c2ccc(Br)cc2)nc2ccccc12)N1CCC1,-44.4
4,CC1C(=O)N2CCCc3cc(NC(=O)COc4ccc(Cl)cc4)cc1c32 (stereo not drawn),-40.2
5,CCOC(=O)C1C2C=CC3(CN(Cc4cccs4)C(=O)C13)O2 (stereo not drawn),1.73
6,CC(=O)c1cccc(NC(=S)NC(=O)c2ccc(C)cc2)c1,22.4
7,COc1ccc2c(C)nc(Nc3nc(-c4ccccc4)cc(=O)[nH]3)nc2c1,2.47
8,Cc1cccc(CC(=O)N2CCC(N3CCC(C(=O)N4CCOCC4)CC3)CC2)c1,0.701
9,CN(CC(=O)NCc1ccc(Cl)cc1)S(=O)(=O)c1cccc2nsnc12,-52.5
10,O=C(NC(=S)NCc1ccccc1)c1ccc2c(c1)OCO2,-8.81
11,O=C(CNC1CCCCCC1)Nc1ccc(S(=O)(=O)NC2CC2)cc1,1.98
12,COC(=O)c1c(NC(=O)CCS(=O)(=O)c2ccccc2)sc2c1CCN(C)C2.Cl,-48
13,CCCN(C(=O)C(C)Oc1cccc(Cl)c1)c1c(N)n(Cc2ccccc2)c(=O)[nH]c1=O (stereo not drawn),1.41
14,Cc1ccc2c(C)c(C(=O)N3CCN(Cc4ccccn4)CC3)oc2c1C,-23.1
15,COc1cc(C(=O)OCCC(C)C)cc(OC)c1O,-1.55
16,O=C(NCc1ccccc1CN1CCCCC1)c1ccc(Cl)cc1N1CCCC1=O,-30.4
17,CCOC(=O)c1cc(CC)sc1NC(=O)CN1CCN(C(=O)c2ccco2)CC1,-67.2
18,Nc1c2c(nc3cccc(Cl)c13)N(c1ccccc1)CC2,31.7
19,Cc1ccc2c(c1)NC(=O)C(CC(=O)NCCCN1CCCC1)O2 (stereo not drawn),12.6
20,S=c1[nH]nc(-c2cc(-c3ccsc3)n[nH]2)n1-c1cccc2ccccc12,-12.6
21,O=C(c1cccc(C(=O)N2CCN(c3ccccc3)CC2)c1)N1CCN(c2ccccc2)CC1,-41.7
22,CCN(Cc1ccccc1)C(=O)CCc1nc(-c2ccc(C)cc2)no1,-12.1

row,Compound,"hERG current change (%, negative = inhibition) at 10uM [%]"
1,CCN1CCN(C(C)CCc2ccccc2)CC1 (stereo not drawn),-17.7
2,CCOC(=O)CSc1ncc(-c2ccccc2)nn1,-6.58
3,O=C(CCC(=O)N1CCOCC1)c1ccc(F)cc1,36.5
4,O=c1c2cc(N3CCOCC3)ccc2[nH]c(=S)n1Cc1ccco1,-25.1
5,CC(C)(C)CN1CCN(CCCc2ccccc2)C(CCO)C1 (stereo not drawn),-53.7
6,CCCOC(=O)c1ccc(O)cc1,16.5
7,Cc1ccc(Cl)cc1N1CCN(C(=O)c2cc3c(=O)[nH]c4ccccc4c3n2C)CC1,8.91
8,O=C(NCc1cccs1)c1noc2c1CCCC2,-2.52
9,Cc1ccc2nc(C)c3c(c2c1)N(c1ccccc1)CC3,-74.6
10,CC1CCCCC1NC(=O)c1cn(C)c2ccc(S(=O)(=O)N3CCCC3)cc2c1=O (stereo not drawn),-0.37
11,O=C(c1cccnc1)N1N=C(C2CCCCC2)CC1(O)C(F)(F)F (stereo not drawn),-0.742
12,Fc1ccc(-c2cc(-c3nnc4n3CCCCC4)c3ccccc3n2)cc1,-63.5
13,CCN(CC)CCCN=Cc1c(O)n(CCc2ccc(F)cc2)c(=O)[nH]c1=O,-56.1
14,CCOc1ccc(C(=O)N2CCCC2)cc1,5.24
15,O=C(COc1ncnc2ccccc12)Nc1ccc(Cl)c(S(=O)(=O)N2CCOCC2)c1,-13.5
16,O=C(C1=C[C@@H](C2CCCCC2)C[C@@H](OCc2ccc(CO)cc2)O1)N1CCOCC1,-23.9
17,CCN(C(=O)C1CCCN1S(=O)(=O)c1ccc2c(c1)n(C)c(=O)c(=O)n2C)c1ccccc1 (stereo not drawn),-3.32
18,COc1ccc(-c2noc(C3CCCN(C(=O)c4ccc(F)cc4)C3)n2)cc1 (stereo not drawn),-35.3
19,CC(C)NC(=O)CSCc1ccccc1Cl,12.9
20,CCc1ccccc1NC(=O)CCCN1C(=O)C2CC=CCC2C1=O (stereo not drawn),12
21,O=c1[nH]c(=O)n(CCC2=CCCCC2)c(O)c1C=NCCCn1ccnc1,-17.6
